Assay outcomes: PubChem BioAssay, National Center for Advancing Translational Sciences (NCATS)
TDP-43 yeast inh = TDP-43 toxicity inhibition in yeast; TDP-43 expressing yeast growth rescue, BacTiter-Glo, 24 h; Potency, µM (highest dose often 46.1 µM), for the others: at the highest dose growth rescue (activation), usual class: activators; 410,000 tested, 1.8% active; further: % of control where 0% means no effect; nearly all actives have a fitted effect of over 50% in size
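Luminescence from BacTiter-Glo reports growth of TDP-43-expressing yeast after 24 hr at 30 deg C with compound. Cells were raffinose-pregrown to mid-log, then seeded in galactose medium at OD600=0.02.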
aSyn yeast inh = alpha-synuclein toxicity inhibition in yeast. 370,000 tested, 0.14% active. Potency, µM (series often up to 46.1 µM), for the others: at the highest dose growth rescue (activation), most hits filed as activators. Yeast expressing alpha-synuclein, growth rescue, BacTiter-Glo, 24 h; further: % of control where 0% means no effect; nearly all actives have a fitted effect of over 65% in size
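Rescue of yeast growth: cells expressing toxic alpha-synuclein, induced in galactose at OD600 0.02, incubated with compound 24 h at 30 C. ATP luminescence quantified growth; inhibitors of toxicity appear as activators.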
Abeta rescue = A-beta toxicity reversal in yeast. yeast expressing A-beta42, growth rescue, OD600, 48 h; response scale: 0% DMSO, 100% iron-clioquinol control. Potency, µM (top dose mostly 46.1 µM), hits mostly activators. 410,000 tested, 0.063% active. AID 1347071; further: nearly all actives have a fitted effect of over 55% in size
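Growth rescue measured by 600 nm absorbance after 48 h yeast culture at 30 C with compound. Values normalized between DMSO and an equimolar ferric chloride plus clioquinol control.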
Mito fusion yeast = blocks mitochondrial division or promotes mitochondrial fusion; S. cerevisiae fusion-defective mutant growth rescue, CellTiterGlo 48 h; Potency, µM (highest dose often 46.1 µM), without a hit: at the highest dose growth rescue (activation), usual class: activators; 320,000 tested, 0.23% active; AID 485298; further: % of control where 0% means no effect; nearly all actives have a fitted effect of over 45% in size
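Growth-rescue viability read-out: after 48 h at the non-permissive 37C in glycerol/ethanol YPEG, yeast mitochondrial fusion mutants are measured by CellTiterGlo luminescence; compounds (23 nl pinned per well) restoring growth score as division inhibitors or fusion activators.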
FUS yeast rescue = rescues growth of FUS-expressing yeast | 390,000 tested, 0.24% active | Potency, µM (series often up to 76.6 µM), most hits filed as activators | S. cerevisiae FUS-expressing, growth rescue, OD600, 24 h;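 further: plate controls were DMSO vehicle for no effect and reference control for full effect; nearly all actives have a fitted effect of over 55% in size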
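Toxicity suppression screen in FUS-yeast. Cells induced with 2% galactose, starting OD 0.005, treated 24hr at 30C with compounds at multiple final concentrations; growth by OD600.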
Active calls of the source: *; i = inactive; ? = inconclusive; · = no result shown; [ ] = dose if it differs, or a comment. Compounds with a hit are over-represented: about 2.2% of the library has one in this group of screens. The call rests on the fitted dose curve; in most records, active means well fitted curve in the direction sought with a large enough effect; inconclusive means small, poorly fitted or top-dose-only effect, or another doubt; inactive means no such curve, though single readings can be large; an effect the other way counts as inactive or inconclusive. Potency means the concentration at half of the fitted maximal effect.

SMILES | TDP-43 yeast inh | aSyn yeast inh | Abeta rescue | Mito fusion yeast | FUS yeast rescue
Cc1ccc(C(=O)NC2CCc3ccccc3C2=O)cc1 (stereo not given) | 14µM* | -3% | i | -3% | i
CCC(C)c1ccc(O)c(NC(=S)NC(=O)c2cccs2)c1 (stereo not given) | ? | 13µM* | ? | · | i
COc1ccc2sc(-c3ccccc3OC)c(C#CCCO)c2c1 | 20µM* | -12% | i | 25% | i
O=C(NCc1ccc(F)cc1)c1cc(C2CCCN(C(=O)CCCc3ccccc3)C2)on1 (stereo not given) | 18µM* | 12% | i | · | ?
COc1ccc(Cn2ccc3nc(C)c(C(=O)Nc4ccc(OC)cc4)cc3c2=O)cc1 | 16% | · | i | · | i
COc1cc(F)c(C2=CC(=O)C[C@H](c3ccc(Cl)cc3)C2)cc1F | ? | 0% | i | ? | i
COC(=O)c1cccc(Cn2ccc3ccc(-c4ccc5ccn(C(=O)C6CCC6)c5c4)cc32)c1 | · | · | · | · | i
Cc1cc(C=Nc2ccc(/C=C/c3ccnc4ccccc34)cc2)ccc1N(C)C | · | 3% | · | · | ·
CC1(Cc2cccc(C#N)c2)C(=O)Nc2c(Cl)cccc21 (stereo not given) | ? | 18µM* | i | · | i
O=C(CCCOc1cccc(Br)c1)NCCOc1ccccc1 | 13µM* | 10% | i | 0% | i
CN(Cc1cc(=O)n2ccsc2n1)c1ccccc1 | ? | -2% | i | 11% | i
O=C(Nc1nccs1)c1ccc(COc2ccccc2Cl)o1 | 7.1µM* | -3% | i | 20% | i
Cc1cc(Nc2cccc(Cl)c2)nc2ccc(NC(=O)c3cncc(Br)c3)cc12 | 22µM* | · | i | · | 32µM*
C/C(=N\NC(=O)COc1ccccc1-c1ccccc1)c1ccccn1 | ? | 18µM* | i | ? | i
COc1ccc2c(c1)CC/C(=C/c1ccco1)C2=O | 14µM* | -7% | i | 0% | i
CC(=O)Nc1ccc(S(=O)(=O)NCc2cccn2Cc2cccc(C)c2)cc1 | 16% | · | i | · | i
COc1ccc(C)cc1NC(=O)COC(=O)c1ccc2c(c1)OCO2 | -3% | -12% | i | 7% | i
Cc1nc([N+](=O)[O-])c(C(=O)OCc2ccccc2Br)n1C | 15%[9.22 µM] | 1% | i | -3% | i
Cc1cc(NCc2ccccn2)n2nc(C)c(-c3ccc(Cl)cc3)c2n1 | 7.1µM* | 3% | i | 8% | i
NNc1nc(-c2ccccc2Cl)c2cc(Br)ccc2n1 | 16µM* | 9% | i | -12% | i
O=C(Nc1nc2c(ccc3ccccc32)s1)c1ccco1 | 5.6µM* | -1% | i | 7% | ?
COCCCN1C(=O)[C@H](CC(=O)N2CCC(c3ccccc3)CC2)[C@]2(C(=O)OC)CCCCC=C12 | · | · | · | · | i
COC(=O)/N=C(/Cc1ccc(OC)cc1)c1ccc(OC)cc1 | 22µM* | -3% | i | 16% | i
CC(=O)c1cccc(-c2ccnc3c2CC(C(=O)Nc2ccc(F)c(Cl)c2)O3)c1 (stereo not given) | ? | ? | i | · | ?
CCCCN(C)C(=O)c1cc2cc3ccc(OC)cc3nc2s1 | 18µM* | -25% | i | -3% | i
SMILES | TDP-43 yeast inh | aSyn yeast inh | Abeta rescue | Mito fusion yeast | FUS yeast rescue
Cc1cccc(C)c1NC(=O)CSc1nnc(-c2ccco2)c(-c2ccco2)n1 | 22µM* | 7% | i | 2% | i
CCc1ccc(C(=O)c2cn(Cc3ccc(F)cc3)c3cc(OC)c(OC)cc3c2=O)cc1 | ? | · | i | · | 35µM*
O=C(Oc1ccc(C(=S)N2CCOCC2)cc1)c1cc([N+](=O)[O-])cc([N+](=O)[O-])c1 | -9% | 2% | i | 1% | i
CCCC(c1nnnn1C(C)(C)C)N1CCN(Cc2ccccc2OC)CC1 (stereo not given) | -17% | -2% | i | 19% | i
CCOCCc1nn2c(=O)cc(COC(=O)COc3ccccc3Cl)nc2s1 | 12% | · | i | · | i
COc1ccc(CNC2CCC23CCCCC3)cc1OC (stereo not given) | · | · | · | · | i
S=c1[nH]nc(-c2cc(-c3ccccn3)nc3ccccc23)o1 | 3.2µM* | 14% | i | -1% | i
COc1ccc(-c2ccc(CN3C(C(C)C)C(=O)N(Cc4cn(CCC5OCCO5)nn4)CCS3(=O)=O)cc2)cc1 (stereo not given) | 35µM* | 6% | i | · | ?
C#CCNC(=O)C[C@H]1C[C@@]2(C(=O)OC)C(=C[C@H](COCc3ccccc3)O[C@@H]2C)N(Cc2ccco2)C1=O | · | · | · | · | i
O=c1[nH][nH]c2c1[C@H](c1ccc(Cl)cc1)O[C@H](C1CCCC1)C2 | 18µM* | 1% | i | · | i
CC(=O)/C(CN1CCCCC1)=N\O | -11% | 4% | i | 1% | i
O=C(Cc1cccc(F)c1)NO | · | 2% | · | · | ·
O=[N+]([O-])c1ccc(N2CCN(Cc3ccccc3)CC2)s1 | -7% | -11% | i | 10% | i
Cc1ccc2[nH]c(-c3cccc(N)c3)cc2c1 | 22µM* | 12% | i | -4% | ?
COc1ccc(S[C@]2(C(=O)N3CCOCC3)CC(=O)N(C(=O)Nc3ccc(C)c(Cl)c3)[C@@H]2c2ccc(OC)cc2)cc1 | · | · | · | · | i
Cc1ccccc1CCNC(=O)c1cc(C2CC2)nc2c1cnn2C(C)C | 35µM* | 8% | i | ? | i
CCCc1cc(N2CCN(c3ccccc3F)CC2)n2cnnc2n1 | 20µM* | · | i | · | i
O=C1Cc2ccccc2C(=O)N1CCc1ccccc1 | 13µM* | 2% | i | -1% | i
CCc1ccccc1-n1nnc(-c2nsc(NC(=O)c3ccc(C)c(C)c3)n2)c1C | 0% | · | i | · | i
Cc1ccc(S(=O)(=O)Nc2ccc(C(=O)N3CCN(c4ccccc4O)CC3)cc2)cc1[N+](=O)[O-] | -10% | 0% | i | ? | 13µM*
CNc1ccc(/C=C2\C=Cc3ccccc32)cc1OC | · | -7% | · | · | ·
CN(c1ccccc1)c1cc(Br)nc(Br)c1 | 14µM* | 0% | i | · | i
CCc1c(C2(O)CCCCC2)[nH]c2cnccc12 | 1% | 0% | i | -1% | i
CCc1nnc(NC(=S)Nc2ccccc2)s1 | 13µM* | -9% | ? | -3% | i
CCN(CC)C(=O)CC[C@@H]1CC[C@]2(CCCN(Cc3ccccc3)C2)O1 | · | · | · | · | i
CCOC(=O)c1ccc(Oc2nc(NC(C)(C)C)nc(N(C)C)n2)cc1 | 22µM* | -15% | i | 18% | i
Cc1nnc(N2C(=O)c3cccc4c([N+](=O)[O-])ccc(c34)C2=O)s1 | 13µM* | -2% | i | -11% | i
